Assay results from PubChem BioAssay AID1159580 (chemical genetic matrix, 2015).
In all, about 5,500 compounds went through this assay and about 2,000 (36%) were called active. Not shown: some 18% with an inconclusive outcome. Cut-off read from the data, not from the text of the source: active = normalized growth mostly below about 0.91 (no sharp cut-off); inconclusive = no clear call, values can overlap the other calls; inactive = mostly above about 0.92. This is one part of the list.

Experiment: chemical genetic growth profiling, strain panel (AID 1159580);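 note: tested at 20 µM; growth read once vehicle control cultures reached saturation at 30 °C; 1 = growth at the plate median or of vehicle wells; lower values mean less growth of the strain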
Settings: growth OD
[1] = S. cerevisiae deletion strains, locus YDR150W, strain NUM1, hits give low values
[2] = S. cerevisiae deletion strains, locus YPL055C, strain LGE1, hits give low values
[3] = S. cerevisiae deletion strains, locus YAL013W, strain DEP1, hits give low values
[4] = S. cerevisiae deletion strains, locus YBR229C, strain ROT2, hits give low values
[5] = S. cerevisiae deletion strains, locus YDL101C, strain DUN1, hits give low values
[6] = S. cerevisiae deletion strains, locus YEL061C, strain CIN8, hits give low values
[7] = S. cerevisiae deletion strains, locus YGR078C, strain PAC10, hits give low values
[8] = S. cerevisiae deletion strains, locus YHR030C, strain SLT2, hits give low values
[9] = S. cerevisiae deletion strains, locus YHR087W, strain rtc3, hits give low values
[10] = S. cerevisiae deletion strains, locus YJL187C, strain SWE1, hits give low values
[11] = S. cerevisiae deletion strains, locus YJR043C, strain POL32, hits give low values
[12] = S. cerevisiae deletion strains, locus YJR075W, strain HOC1, hits give low values
[13] = S. cerevisiae deletion strains, locus YLR039C, strain RIC1, hits give low values
[14] = S. cerevisiae deletion strains, locus YLR058C, strain SHM2 (second series), hits give low values
[15] = S. cerevisiae deletion strains, locus YLR085C, strain ARP6, hits give low values
[16] = S. cerevisiae deletion strains, locus YLR262C, strain YPT6, hits give low values
[17] = S. cerevisiae deletion strains, locus YML094W, strain GIM5, hits give low values
[18] = S. cerevisiae deletion strains, locus YMR219W, strain ESC1, hits give low values
[19] = S. cerevisiae deletion strains, locus YMR263W, strain SAP30, hits give low values
[20] = S. cerevisiae deletion strains, locus YNL153C, strain GIM3, hits give low values
[21] = S. cerevisiae deletion strains, locus YNL298W, strain CLA4 (second series), hits give low values
[22] = S. cerevisiae deletion strains, locus YNL322C, strain KRE1, hits give low values
[23] = S. cerevisiae deletion strains, locus YNR030W, strain Alg12, hits give low values
[24] = S. cerevisiae deletion strains, locus YPL241C, strain CIN2, hits give low values
[25] = S. cerevisiae deletion strains, locus YPR135W, strain CTF4, hits give low values
[26] = S. cerevisiae strains, strain wild type, hits give low values

Measured: normalized growth

CC(=O)Oc1cc(C(C)C)c(OCCN(C)C)cc1C
inactive: S. cerevisiae deletion strains, locus YAL040C, strain CLN3, hits give low values 1.01 | S. cerevisiae deletion strains, locus YCL061C, strain MRC1 (second series), hits give low values 1.01 | [1] 1 | S. cerevisiae deletion strains, locus YDR363W, strain ESC2, hits give low values 1.01 | S. cerevisiae deletion strains, locus YER002W, strain NOP16, hits give low values 1.03 | S. cerevisiae deletion strains, locus YNL175C, strain NOP13, hits give low values 1.01 | S. cerevisiae deletion strains, locus YNL197C, strain WHI3, hits give low values 1.01 | S. cerevisiae deletion strains, locus YNL224C, strain SQS1, hits give low values 1 | S. cerevisiae deletion strains, locus YOR083W, strain WHI5 (second series), hits give low values 1.01 | [2] 1.01

CCCCCn1c(Sc2ncc([N+](=O)[O-])s2)n[nH]c1=O
active: [3] 0.592 | [4] 0.463 | S. cerevisiae deletion strains, locus YCL061C, strain MRC1, hits give low values 0.67 | [5] 0.559 | S. cerevisiae deletion strains, locus YDL134C, strain PPH21, hits give low values 0.099 | [1] 0.615 | [6] 0.0768 | [7] 0.499 | [8] 0.0794 | [9] 0.53 | [10] 0.493 | [11] 0.695 | [12] 0.471 | S. cerevisiae deletion strains, locus YKL190W, strain CNB1, hits give low values 0.0782 | [13] 0.134 | [14] 0.675 | [15] 0.0989 | [16] 0.123 | [17] 0.22 | [18] 0.624 | [19] 0.669 | [20] 0.0882 | [21] 0.0804 | [22] 0.917 | [23] 0.0933 | [2] 0.292 | [24] 0.1 | [25] 0.186 | [26] 0.0897

C=CCn1c(Sc2ncc([N+](=O)[O-])s2)n[nH]c1=O
inactive: [5] 0.932 | [1] 0.929 | [7] 0.944 | S. cerevisiae deletion strains, locus YGR229C, strain SMI1, hits give low values 0.984 | [8] 0.775 | [9] 0.968 | [10] 0.948 | [11] 0.968 | [12] 1 | [13] 0.8 | [14] 0.962 | [16] 0.992 | [18] 0.975 | [19] 0.938 | S. cerevisiae deletion strains, locus YMR307W, strain GAS1, hits give low values 0.973 | [22] 0.996 | [2] 0.829
active: [3] 0.926 | [4] 0.913 | [6] 0.858 | [15] 0.359 | [17] 0.813 | [20] 0.815 | [21] 0.675 | [23] 0.833 | S. cerevisiae deletion strains, locus YOL006C, strain TOP1, hits give low values 0.219 | [24] 0.582 | [25] 0.488 | [26] 0.893

CCC(C)Cn1c(Sc2ncc([N+](=O)[O-])s2)n[nH]c1=O (centres undefined)
inactive: S. cerevisiae deletion strains, locus YDL028C, strain MPS1, hits give low values 0.895 | [5] 0.932 | S. cerevisiae deletion strains, locus YDL214C, strain PRR2, hits give low values 0.794 | S. cerevisiae deletion strains, locus YDR052C, strain DBF4, hits give low values 0.93 | S. cerevisiae deletion strains, locus YDR477W, strain SNF1, hits give low values 0.711 | S. cerevisiae deletion strains, locus YER123W, strain YCK3, hits give low values 0.649 | S. cerevisiae deletion strains, locus YFR019W, strain FAB1, hits give low values 0.838 | S. cerevisiae deletion strains, locus YGR040W, strain KSS1, hits give low values 0.751 | S. cerevisiae deletion strains, locus YGR052W, strain FMP48, hits give low values 0.776 | S. cerevisiae deletion strains, locus YHR079C, strain IRE1, hits give low values 0.657 | S. cerevisiae deletion strains, locus YHR082C, strain KSP1, hits give low values 0.926 | S. cerevisiae deletion strains, locus YHR205W, strain SCH9, hits give low values 0.806 | S. cerevisiae deletion strains, locus YIL147C, strain SLN1, hits give low values 0.896 | S. cerevisiae deletion strains, locus YJL095W, strain BCK1, hits give low values 0.651 | S. cerevisiae deletion strains, locus YJL128C, strain PBS2, hits give low values 0.938 | S. cerevisiae deletion strains, locus YJL157C, strain FAR1, hits give low values 0.763 | S. cerevisiae deletion strains, locus YJR066W, strain TOR1, hits give low values 0.778 | S. cerevisiae deletion strains, locus YKL048C, strain ELM1, hits give low values 0.963 | S. cerevisiae deletion strains, locus YKL067W, strain YNK1, hits give low values 0.792 | S. cerevisiae deletion strains, locus YKL101W, strain HSL1, hits give low values 0.838 | S. cerevisiae deletion strains, locus YKL203C, strain TOR2, hits give low values 0.795 | S. cerevisiae deletion strains, locus YLR133W, strain CKI1, hits give low values 0.805 | S. cerevisiae deletion strains, locus YML070W, strain DAK1, hits give low values 0.759 | S. cerevisiae deletion strains, locus YMR205C, strain PFK2 (second series), hits give low values 0.844 | S. cerevisiae deletion strains, locus YNL020C, strain ARK1, hits give low values 0.826 | S. cerevisiae deletion strains, locus YNL183C, strain NPR1, hits give low values 0.652 | S. cerevisiae deletion strains, locus YNL307C, strain MCK1 (second series), hits give low values 0.714 | S. cerevisiae deletion strains, locus YOL136C, strain PFK27, hits give low values 0.766 | S. cerevisiae deletion strains, locus YOR061W, strain CKA2, hits give low values 0.85 | S. cerevisiae deletion strains, locus YOR119C, strain RIO1, hits give low values 0.735 | S. cerevisiae deletion strains, locus YOR231W, strain MKK1, hits give low values 0.722 | S. cerevisiae deletion strains, locus YOR329C, strain SCD5, hits give low values 0.908 | S. cerevisiae deletion strains, locus YPL031C, strain PHO85, hits give low values 0.674 | S. cerevisiae deletion strains, locus YPL204W, strain HRR25, hits give low values 0.683 | S. cerevisiae deletion strains, locus YPR106W, strain ISR1, hits give low values 0.943 | S. cerevisiae deletion strains, locus YPR111W, strain DBF20, hits give low values 0.938 | S. cerevisiae deletion strains, strain NNK1, hits give low values 0.932
active: S. cerevisiae deletion strains, locus YAR019C, strain CDC15, hits give low values 0.853 | S. cerevisiae deletion strains, locus YBL105C, strain PKC1, hits give low values 0.893 | S. cerevisiae deletion strains, locus YBR135W, strain CKS1, hits give low values 0.867 | S. cerevisiae deletion strains, locus YBR136W, strain MEC1, hits give low values 0.888 | S. cerevisiae deletion strains, locus YBR160W, strain CDC28, hits give low values 0.894 | S. cerevisiae deletion strains, locus YDL017W, strain CDC7, hits give low values 0.895 | S. cerevisiae deletion strains, locus YDL108W, strain KIN28, hits give low values 0.878 | S. cerevisiae deletion strains, locus YDL132W, strain cdc53, hits give low values 0.849 | S. cerevisiae deletion strains, locus YDR054C, strain cdc34, hits give low values 0.825 | S. cerevisiae deletion strains, locus YDR226W, strain ADK1, hits give low values 0.884 | S. cerevisiae deletion strains, locus YER133W, strain GLC7, hits give low values 0.69 | S. cerevisiae deletion strains, locus YFL009W, strain cdc4, hits give low values 0.844 | S. cerevisiae deletion strains, locus YFL029C, strain CAK1, hits give low values 0.848 | S. cerevisiae deletion strains, locus YFR003C, strain YPI1, hits give low values 0.901 | S. cerevisiae deletion strains, locus YFR028C, strain CDC14, hits give low values 0.888 | S. cerevisiae deletion strains, locus YGR092W, strain DBF2, hits give low values 0.469 | [8] 0.772 | S. cerevisiae deletion strains, locus YJR016C, strain ILV3, hits give low values 0.877 | S. cerevisiae deletion strains, locus YJR066W, strain TOR1 (second series), hits give low values 0.492 | S. cerevisiae deletion strains, locus YKL193C, strain SDS22, hits give low values 0.849 | S. cerevisiae deletion strains, locus YLR113W, strain HOG1, hits give low values 0.598 | S. cerevisiae deletion strains, locus YLR403W, strain SFP1, hits give low values 0.56 | S. cerevisiae deletion strains, locus YMR001C, strain CDC5, hits give low values 0.88 | S. cerevisiae deletion strains, locus YMR277W, strain FCP1, hits give low values 0.846 | S. cerevisiae deletion strains, locus YNL006W, strain LST8, hits give low values 0.894 | S. cerevisiae deletion strains, locus YNL161W, strain CBK1, hits give low values 0.875 | S. cerevisiae deletion strains, locus YNL207W, strain RIO2, hits give low values 0.867 | S. cerevisiae deletion strains, locus YNL222W, strain SSU72, hits give low values 0.865 | S. cerevisiae deletion strains, locus YOL078W, strain AVO1, hits give low values 0.856 | S. cerevisiae deletion strains, locus YPL153C, strain RAD53, hits give low values 0.657 | S. cerevisiae deletion strains, locus YPL209C, strain IPL1, hits give low values 0.891 | S. cerevisiae deletion strains, locus YPL256C, strain CLN2, hits give low values 0.695 | S. cerevisiae deletion strains, locus YPR025C, strain CCL1, hits give low values 0.888 | S. cerevisiae deletion strains, strain TSCII, hits give low values 0.85
